# Test results reported in ChEMBL document CHEMBL3988442, “University of Dundee, Small-Polar-MMV Screening Library” (2021).
# Screen size: about 66,000 compounds; about 960 (1.5%) showed an effect of 50% or more. This excerpt belongs to a sample that is enriched for strong results.
# Tested on: Trypanosoma brucei
# Assay: Trypanosoma brucei 72 hour study
# Assay type: functional, organism-based
# Parameters: scale not given: in the data most compounds retested in dose-response had high values
compound,measurement,setting,value
Cc1ccc(CN2C[C@@H]3[C@@H](C(=O)NCC4CC4)CCS(=O)(=O)[C@@H]3C2)cc1.O=C(O)C(F)(F)F,Percent Effect,"30.3 µM, […]",-76.84%
O=C1C[C@H]2CC[C@@H](CN1)N2C(=O)Cc1ccsc1,Percent Effect,"30.3 µM, […]",-6.652%
CN(C)C(=O)COCc1cncc2c1CCN(Cc1ccccn1)C2.O=C(O)C(F)(F)F.O=C(O)C(F)(F)F,Percent Effect,"30.3 µM, […]",-50.95%
O=C(NC1CC1)[C@@H]1CCO[C@@H]2CCN(CCc3ccccc3)C[C@@H]21.O=C(O)C(F)(F)F,Percent Effect,"30.3 µM, […]",-14.39%
CC(C)n1c2ccccc2c2c1cc(C(=O)N(C)C)n2C,Percent Effect,"30.3 µM, […]",-58.05%
CC(CNC(=O)Nc1ccc(C#N)cc1)N1CCc2ccccc21 (stereo unspecified),Percent Effect,"30.3 µM, […]",100.3%
CC(CNC(=O)c1ccc(C#N)cc1)N1CCc2ccccc21 (stereo unspecified),Percent Effect,"30.3 µM, […]",1.685%
COc1ccc(NC(=O)NCC(C)N2CCc3ccccc32)cc1 (stereo unspecified),Percent Effect,"30.3 µM, […]",-7.739%
CC(=O)Nc1c(C)noc1/C=C\c1ccc(S(=O)(=O)NC2CC2)cc1,Percent Effect,"30.3 µM, […]",-2.674%
CS(=O)(=O)N1CCCC1c1cccc(Nc2nccs2)n1 (stereo unspecified),Percent Effect,"30.3 µM, […]",92.1%
c1ccc(CCN2CCCC2c2cccc(Nc3nccs3)n2)cc1 (stereo unspecified),Percent Effect,"30.3 µM, […]",29.28%
COCC(=O)N1CCCC1c1cccc(Nc2ncc(C)s2)n1 (stereo unspecified),Percent Effect,"30.3 µM, […]",85.92%
Cc1ccccc1CN1CCCC1c1cccc(Nc2nccs2)n1 (stereo unspecified),Percent Effect,"30.3 µM, […]",5.594%
COCC(=O)N1CCCCC1c1ccnc(Nc2ncc(C)s2)n1 (stereo unspecified),Percent Effect,"30.3 µM, […]",16.03%
Cc1cnc(Nc2cccc(C3CCCN3C(=O)CO)n2)s1 (stereo unspecified),Percent Effect,"30.3 µM, […]",28.67%
Cc1nnc2n1CCN(C(=O)CN(C)Cc1ccccc1)C2,Percent Effect,"30.3 µM, […]",-14.91%
O=C(NCC1CCOCC1)[C@@H]1CC[C@@H]2[C@@H](CCN2Cc2ccncc2)O1.O=C(O)C(F)(F)F.O=C(O)C(F)(F)F,Percent Effect,"30.3 µM, […]",-62.66%
CCc1noc(CCC(=O)N[C@@H]2CC[C@@H](n3ccnc3C)[C@@H]2O)n1,Percent Effect,"30.3 µM, […]",-7.313%
O=C(O)C(F)(F)F.c1coc(CN2CCO[C@H]3[C@H](OCC4CC4)CC[C@@H]32)c1,Percent Effect,"30.3 µM, […]",0.4404%
Oc1c(F)cc(CNc2cccc(-c3nnc[nH]3)c2)cc1F,Percent Effect,"30 µM, 30.03 µM",-51.33%
c1cc(NCc2ccsc2)cc(-c2nnc[nH]2)c1,Percent Effect,"30 µM, 30.03 µM",-50.24%
Oc1ccc(Br)c(CNc2cccc(-c3nnc[nH]3)c2)c1,Percent Effect,"30 µM, 30.03 µM",56.16%
CCCc1nc2c(c(C)c(C)n2Cc2cccnc2)c(N)c1CC,Percent Effect,"30.3 µM, […]",26.57%
CCCc1nc2c(c(C)c(C)n2Cc2ccccn2)c(N)c1CC,Percent Effect,"30.3 µM, […]",99.32%
CCCc1nc2c(c(C)c(C)n2Cc2ccncc2)c(N)c1CC,Percent Effect,"30.3 µM, […]",11.66%
COc1cccc(-c2noc(C3CCN(Cc4ccc(C)cc4)C3)n2)c1.Cl (stereo unspecified),Percent Effect,"30.3 µM, […]",4.598%
Cc1nc(=O)c2ccccc2n1C1=CCN(CC(=O)N2CCCC2)CC1,Percent Effect,"30.3 µM, […]",9.131%
CCN1CCC2(CC1)OCCN2C(=O)c1cc(Cl)c(OC)c(Cl)c1.Cl,Percent Effect,"30 µM, 30.03 µM",89.37%
CCN1CCC2(CC1)OCCN2C(=O)c1ccc(OC)c(Cl)c1.Cl,Percent Effect,"30 µM, 30.03 µM",50.46%
CCCOc1c(Cl)cc(C(=O)N2CCOC23CCN(C)CC3)cc1Cl,Percent Effect,"30 µM, 30.03 µM",-15.42%
COCC1CC2(CCN(C(=O)c3ccc(OC)c(Cl)c3)CC2)CO1 (stereo unspecified),Percent Effect,"30 µM, 30.03 µM",-6.719%
COc1cc(C(=O)N2CCCS2(=O)=O)cc(Cl)c1OC,Percent Effect,"30 µM, 30.03 µM",-12.01%
COc1ccc(C(=O)N2C[C@@H](CN3CCCCC3)[C@@H](CO)C2)cc1Cl,Percent Effect,"30 µM, 30.03 µM",22.63%
COc1ccc(-c2cc3nn(CC(=O)NC(C)C)c(=O)n3c(C)n2)cc1,Percent Effect,"30 µM, 30.03 µM",-13.21%
Cc1cc(C)cc(CN2CCN(Cc3cccc(CCN)c3)CC2=O)c1,Percent Effect,"30 µM, 30.03 µM",35.33%
CCc1cc(CN2C[C@H]3CC[C@@H]2CN(C2Cc4ccccc4C2)C3)on1,Percent Effect,"30 µM, 30.03 µM",10.13%
Cc1nnc(CN2CCCC2c2ccsc2)o1 (stereo unspecified),Percent Effect,"30.3 µM, […]",-40.61%
Cc1nnc(CN2CCCC2c2ccc(C(C)(C)C)cc2)o1 (stereo unspecified),Percent Effect,"30.3 µM, […]",86.15%
Cc1nnc(CN2CCCC2c2ccc(Cl)c(Cl)c2)o1 (stereo unspecified),Percent Effect,"30.3 µM, […]",3.085%
Cc1ccc(CN(CCCn2ccnc2)Cc2cc(F)ccc2F)s1.O=C(O)CC(O)(CC(=O)O)C(=O)O,Percent Effect,"30.3 µM, […]",-12.95%
Cc1ccccc1-n1cnnc1SCC1CCCCO1 (stereo unspecified),Percent Effect,"30 µM, 30.03 µM",69.07%
Cc1ccccc1-n1cnnc1SCC(=O)NCC1CCCO1 (stereo unspecified),Percent Effect,"30 µM, 30.03 µM",-21.19%
Cc1ccccc1-n1cnnc1SCCOCC1CCCO1 (stereo unspecified),Percent Effect,"30 µM, 30.03 µM",-22.78%
O=C(CCc1cccs1)N1CCCC(n2ccnc2)C1 (stereo unspecified),Percent Effect,10 µM,-23.55%
same,Percent Effect,"30.3 µM, […]",37.83%
Cc1cc(NC(=O)N2CCCC2C(=O)NC2CC2)c2ncccc2c1 (stereo unspecified),Percent Effect,"30 µM, 30.03 µM",-28.65%
Cc1cc(NC(=O)N2CCCC2C(C)(C)O)c2ncccc2c1 (stereo unspecified),Percent Effect,"30 µM, 30.03 µM",-36.24%
Cc1cc(NC(=O)NC2CCN(C(C)C)CC2)c2ncccc2c1,Percent Effect,"30 µM, 30.03 µM",56.47%
Cl.c1cn(-c2cncc(C3CCNCC3)n2)cn1,Percent Effect,"30.3 µM, […]",-40.04%
CN(C)C(=O)CN1CCC2(COCc3cnc(-c4cccnc4)nc32)C1.O=C(O)C(F)(F)F.O=C(O)C(F)(F)F (stereo unspecified),Percent Effect,"30.3 µM, […]",-72.36%
CN(C)C(=O)c1n[nH]c2c1CN(CC1CCCCC1)C2.O=C(O)C(F)(F)F.O=C(O)C(F)(F)F,Percent Effect,"30.3 µM, […]",-36.34%
N#Cc1c(Cl)nsc1N1CCN(CC2CCCCC2)CC1,Percent Effect,"30.3 µM, […]",100.2%
N#Cc1c(Cl)nsc1NCc1ccc(N2CCC(CO)CC2)cc1,Percent Effect,"30 µM, 30.03 µM",-28.26%
N#Cc1c(Cl)nsc1N1CCN(CC2CC2)CC1,Percent Effect,"30.3 µM, […]",-23.59%
CC(=O)N1CCN(C(=O)CCNc2snc(Cl)c2C#N)CC1,Percent Effect,"30 µM, 30.03 µM",-13.74%
CC(C)(C)CCN1CCN(c2snc(Cl)c2C#N)CC1,Percent Effect,"30.3 µM, […]",100.4%
CC(=O)N1CCN(CCNc2snc(Cl)c2C#N)CC1,Percent Effect,"30 µM, 30.03 µM",1.028%
CC(C)COCC1CN(C(=O)c2cscn2)Cc2ncn(C)c21.O=C(O)C(F)(F)F (stereo unspecified),Percent Effect,"30.3 µM, […]",-83.42%
CN(C)CCOCc1cncc2c1CCN(Cc1ccccn1)C2.O=C(O)C(F)(F)F.O=C(O)C(F)(F)F.O=C(O)C(F)(F)F,Percent Effect,"30.3 µM, […]",-28.23%
Cc1nc(CN2CC[C@H]3[C@@H]2CCC(=O)N3c2cnn(C)c2)cs1.O=C(O)C(F)(F)F,Percent Effect,"30.3 µM, […]",-10.95%
Cc1ccc(CN(CCCn2ccnc2)Cc2c[nH]nc2C(C)(C)C)s1.O=C(O)CC(O)(CC(=O)O)C(=O)O,Percent Effect,"30.3 µM, […]",-172%
Cc1ccc(C(NC(=O)C2CC2)c2cccc(S(C)(=O)=O)c2)cc1 (stereo unspecified),Percent Effect,"30 µM, 30.03 µM",-25.5%
CN(C)CC(C)(O)CNC(=O)Nc1sc2ccccc2c1Cl (stereo unspecified),Percent Effect,"30.3 µM, […]",103.3%
CN(C)C(=O)CCNC(=O)Nc1sc2ccccc2c1Cl,Percent Effect,"30.3 µM, […]",-534.4%
CS(=O)(=O)CCNC(=O)Nc1sc2ccccc2c1Cl,Percent Effect,"30.3 µM, […]",-157.9%
Cn1nc(COCC2CC2)c2c1CCN(Cc1cccs1)C2.O=C(O)C(F)(F)F,Percent Effect,"30.3 µM, […]",-72.61%
O=C(O)C(F)(F)F.c1cncc(N2CCCn3nnc(COCC4CC4)c3C2)c1,Percent Effect,"30.3 µM, […]",-2.195%
CN(C)CCN1C(=O)CCCC12CCCN(C(=O)c1cc[nH]n1)C2.O=C(O)C(F)(F)F (stereo unspecified),Percent Effect,"30.3 µM, […]",-2.017%
CCOc1ncccc1CNC(=O)NC(C)Cn1cccn1 (stereo unspecified),Percent Effect,10 µM,-0.2891%
same,Percent Effect,"30.3 µM, […]",0.8601%
Cc1cc(C)n(C2CCCN(C(=O)c3ccc(F)cc3F)C2)n1 (stereo unspecified),Percent Effect,"30 µM, 30.03 µM",59.51%
Cc1cc(C)n(C2CCCN(C(=O)c3cccc(F)c3F)C2)n1 (stereo unspecified),Percent Effect,"30 µM, 30.03 µM",-91.58%
Cc1nc(C)n(C2CCCN(C(=O)c3ccc(F)cc3F)C2)n1 (stereo unspecified),Percent Effect,"30 µM, 30.03 µM",1.062%
Cn1cc(N2C(=O)CC[C@@H]3[C@H]2CCN3CC2CCOCC2)cn1.O=C(O)C(F)(F)F,Percent Effect,"30.3 µM, […]",-7.648%
CC(=O)N1CCC2(CCN(Cc3ccccn3)C2=O)C1.O=C(O)C(F)(F)F (stereo unspecified),Percent Effect,"30 µM, 30.03 µM",1.584%
Clc1cc(Cl)cc(CN2CCC(NCc3ncc[nH]3)CC2)c1,Percent Effect,"30.3 µM, […]",-65.03%
Clc1cccc(N2CCC(NCc3cc[nH]n3)C2)c1 (stereo unspecified),Percent Effect,"30 µM, 30.03 µM",15.76%
Clc1cc(Cl)cc(CN2CCC(NCc3cc[nH]n3)CC2)c1,Percent Effect,"30.3 µM, […]",90.13%
Cc1ccc(CN2CCc3ncc(CNC(=O)C4CCC4)n3CC2)o1.O=C(O)C(F)(F)F,Percent Effect,"30.3 µM, […]",-36.54%
Cc1noc(C)c1C(=O)NCC(C)N1CCc2ccccc21 (stereo unspecified),Percent Effect,10 µM,-61.25%
CCC(C)(C)n1nnnc1C(c1cccs1)N1CCc2ccccc21 (stereo unspecified),Percent Effect,"30.3 µM, […]",72.61%
CCC(C)(C)n1nnnc1C(c1cccs1)N1CCc2ccccc2C1 (stereo unspecified),Percent Effect,"30.3 µM, […]",99.92%
CCC(CNC(=O)c1ccccn1)N1CCc2ccccc2C1 (stereo unspecified),Percent Effect,"30 µM, 30.03 µM",-43.95%
CCC(C)(C)n1nnnc1C(c1cccs1)N1CCCCC1 (stereo unspecified),Percent Effect,"30.3 µM, […]",13.9%
COc1ccc(-c2n[nH]c(C)c2CC(=O)N2CCOCC2)cc1,Percent Effect,"30 µM, 30.03 µM",6.943%
CNC(=O)c1cc2c(nc1NCC1CC1)CCN(S(C)(=O)=O)CC2.O=C(O)C(F)(F)F,Percent Effect,"30 µM, 30.03 µM",-3.721%
Cc1csc(C(=O)N2CC[C@H](Oc3cccnc3C)[C@@H](O)CC2)c1,Percent Effect,"30.3 µM, […]",-24.66%
COc1ccc(CN2CCn3cccc3C2C)cc1F (stereo unspecified),Percent Effect,"30 µM, 30.03 µM",11.74%
CN1CC2(CCN(Cc3cccc(C#N)c3)CC2)CC1=O,Percent Effect,"30 µM, 30.03 µM",-2.169%
NC(=O)c1ccc(CN2C(=O)C3(CCNCC3)Nc3ccccc32)cc1,Percent Effect,"30 µM, 30.03 µM",8.328%
C=Cc1ccc(CN2C(=O)C3(CCNCC3)Nc3ccccc32)cc1,Percent Effect,"30 µM, 30.03 µM",-41.13%
N#Cc1cccc(CN2C(=O)C3(CCNCC3)Nc3ccccc32)c1,Percent Effect,"30 µM, 30.03 µM",83.34%
CC(C)c1ccc(CN2C(=O)C3(CCNCC3)Nc3ccccc32)cc1,Percent Effect,"30 µM, 30.03 µM",101.9%
N#Cc1cccc(CN2C(=O)c3ccccc3CS2(=O)=O)c1,Percent Effect,"30 µM, 30.03 µM",-36.86%
O=C(O)C(F)(F)F.O=C(O)C(F)(F)F.c1cc(CN2Cc3nccn3CC(Cn3cncn3)C2)ccn1 (stereo unspecified),Percent Effect,"30 µM, 30.03 µM",-13.09%
CNC(=O)CN1CCc2c(CNc3nccs3)n[nH]c2C1.O=C(O)C(F)(F)F,Percent Effect,"30 µM, 30.03 µM",-11.16%
